# PubChem BioAssay (NCATS)
# Several values for one entry are separate records, joined by “and”; a condition that tells them apart may be missing. Identical values can stand only once. Records with an inconclusive call do not appear. Entries that show only a call come without a potency. Activity calls are given as the source filed them. Unless noted, the call rests on the fitted dose curve; in most records, active means well fitted curve in the direction sought with a large enough effect; inconclusive means small, poorly fitted or top-dose-only effect, or another doubt; inactive means no such curve, though single readings can be large; an effect the other way counts as inactive or inconclusive.
# Experiments:
# [1] = qHTS assay for measurement of the activity of small molecule inhibitors on Zika virus induced Caspase-3 activity in human iPSC derived neural progenitor cells (hNPCs) (AID 1224857); details: hNPCs ZIKV-induced caspase-3/7, Caspase-Glo luminescence, 6 h; series mostly up to 45.7 µM; further: nearly all actives have a fitted effect of over 65% in size
# In short: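 Human iPSC-derived neural progenitor cells pretreated 1 hr with compounds, then infected with Zika virus (2 FFU/cell) for 6 hours at 37 C. Caspase-3/7 measured by Caspase-Glo luminescence; % inhibition calculated from induction scaled to uninfected (0%) and infected (100%) wells.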
# [2] = qHTS assay for measurement of the activity of small molecule inhibitors on Zika virus induced Caspase-3 activity in human astrocytoma cells (AID 1224859); details: SNB-19 ZIKV-induced caspase-3/7, luminescence, 6 h; series mostly up to 45.7 µM
# In short: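 SNB-19 astrocytoma cells, 250/well, pretreated 1 h with compounds, then Zika virus at 2 FFU/cell for 6 h at 37 C; Caspase-Glo 3/7 luminescence after 30 min; percent inhibition normalised to uninfected and infected controls.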
# [3] = P-glycoprotein substrates identified in KB-3-1 adenocarcinoma cell line, qHTS therapeutic library screen (AID 1346986); details: KB-3-1 parental cells viability, CellTiter-Glo, 72 h; at 44.5 µM (top of the series); further: nearly all actives have a fitted effect of over 60% in size
# In short: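 Dose-response cytotoxicity, KB-3-1 vs P-gp-high KB-8-5-11, no colchicine in assay medium. Read: CellTiter-Glo at 72 h.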
# [4] = P-glycoprotein substrates identified in KB-8-5-11 adenocarcinoma cell line, qHTS therapeutic library screen (AID 1346987); details: KB-8-5-11 (P-gp overexpressing) viability, CellTiter-Glo, 72 h; series mostly up to 44.5 µM; further: nearly all actives have a fitted effect of over 65% in size
# In short: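 In this qHTS, P-gp-rich KB-8-5-11 cells received library compounds across a concentration range. Viability was quantified by luminescence after 72 h at 37 degree C.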
# [5] = NS1 protein of Zika virus - qHTS assay to identify small molecule inhibitors in human HEK 293 cells (AID 1347053); details: HEK293 ZIKV MR766 infection, NS1 TR-FRET, 24 h; series mostly up to 46.1 µM; further: nearly all actives have a fitted effect of over 55% in size; further: potency means the concentration at half of the fitted maximal effect
# In short: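 In this cell-based screen, HEK 293 cultures received compound for one hour before Zika MR766 at MOI = 0.5. NS1 was quantified 24 hours later by TR-FRET, normalized to virus-free wells and infected wells.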
# [6] = qHTS profiling for inhibitors of Plasmodium falciparum (DD2) proliferation (AID 743323; call rule not given here); details: lower = more inhibition; at 28.7 µM (top of the series) unless noted
# In short: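 SYBR Green fluorescence (ex 485, em 535 nm) of lysed cultures gives parasite DNA content; wells normalized to artemisinin (0.29 uM) and DMSO controls. Infected red cells: 0.3% parasitemia, 2.5% hematocrit, 72 h, 37 C.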
# [7] = qHTS profiling for inhibitors of Plasmodium falciparum (HB3) proliferation (AID 743324); details: Plasmodium falciparum HB3 blood-stage proliferation; at 28.7 µM (top of the series) unless noted
# In short: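 SYBR Green fluorescence (485 ex/535 em) of lysed cultures, incubated overnight at room temperature in the dark, quantifies parasite DNA. Infected erythrocytes at 0.3% parasitemia and 2.5% hematocrit were exposed 72 h; values normalized to DMSO and 0.29 uM artemisinin controls.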
# [8] = qHTS profiling of the MIPE4 collection as inhibitors of Plasmodium falciparum (3D7) proliferation (AID 743344; call rule not given here); details: P. falciparum 3D7 in erythrocytes, SYBR Green DNA fluorescence, 72 h; at 28.5 µM (top of the series) unless noted
# In short: (§1)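 Parasite DNA was quantified by SYBR Green I fluorescence (ex 485, em 535 nm) after overnight lysis in saponin/Triton buffer at room temperature. Cultures at 0.3% parasitemia and 2.5% hematocrit were first exposed to compound for 72 h at 37 C; signals were normalised to artemisinin (0.29 uM) and vehicle wells.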
# [9] = qHTS profiling of the MIPE4 collection as inhibitors of Plasmodium falciparum (DD2) proliferation (AID 743345; call rule not given here); details: P. falciparum Dd2 in erythrocytes, SYBR Green DNA, 72 h; at 28.5 µM (top of the series) unless noted
# In short: as §1
# [10] = qHTS profiling of the MIPE4 collection as inhibitors of Plasmodium falciparum (DD2) proliferation (Rep 2) (AID 743346; call rule not given here); details: P. falciparum Dd2 in erythrocytes, SYBR Green DNA, 72 h; at 28.5 µM (top of the series) unless noted
# In short: as §1
# [11] = qHTS profiling of the MIPE4 collection as inhibitors of Plasmodium falciparum (HB3) proliferation (AID 743347; call rule not given here); details: P. falciparum HB3 in erythrocytes, SYBR Green DNA, 72 h; at 28.5 µM (top of the series) unless noted
# In short: as §1
# [12] = Identifying Small Molecule Inhibitors of Pancreatic Cancer Stem Cells (SN12C, Adherent) (AID 1259358); details: viability/growth inhibition;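 further: potency means the concentration at half of the fitted maximal effect; cell survival measured after 48 h of compound exposure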
# In short: (§2)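 Adherent (2D) versus sphere (3D) formats; spheres generated 14 d in SCM beforehand. Compound transferred by pin tool after 4 h, 48 h incubation, CellTiter-Glo endpoint.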
# [13] = Identifying Small Molecule Inhibitors of Pancreatic Cancer Stem Cells (SN12C, Spheroid) (AID 1259360); details: SN12C spheroid viability; further: potency means the concentration at half of the fitted maximal effect
# In short: (§3)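 Endpoint: ATP-based luminescence, 48 h drug exposure. Bortezomib at 9.2 uM final as full-kill control; DMSO vehicle as negative control; activity normalized between vehicle and cell-free wells.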
# [14] = Identifying Small Molecule Inhibitors of Pancreatic Cancer Stem Cells (A278, Adherent) (AID 1259361);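 further: viability read after 48 h compound exposure; nearly all actives have a fitted effect of over 35% in size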
# In short: as §2
# [15] = Identifying Small Molecule Inhibitors of Pancreatic Cancer Stem Cells (Panc1, Adherent) (AID 1259362); details: viability; further: potency means the concentration at half of the fitted maximal effect
# In short: as §2
# [16] = Natriuretic polypeptide receptor (hNpr1) antagonism - Pilot counterscreen GloSensor control cell line (AID 1347045; calls by dose curve); details: HEK293 cGMP GloSensor cells, SNP-stimulated luminescence, 20 min; series mostly up to 38.3 µM
# In short: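 HEK293 cGMP-sensor cells; 2% GloSensor reagent 2 h RT; LOPAC compounds in 1:5 titrations 30-50 min; 50 uM SNP 20 min; luminescence pre-read and post-read.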
# [17] = qHTS assay to identify small molecule inhibitors of chordoma cells - UCH-2 (AID 1259356); details: UCH-2 chordoma viability, CellTiter-Glo ATP luminescence, 48 h; series mostly up to 46.1 µM
# [18] = Identifying Small Molecule Inhibitors of Pancreatic Cancer Stem Cells (A2780, Spheroid) (AID 1259357); details: A2780 spheroid viability;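 further: potency means the concentration at half of the fitted maximal effect; compound exposure lasted 48 h before the ATP luminescence read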
# In short: as §3
# [19] = Identifying Small Molecule Inhibitors of Pancreatic Cancer Stem Cells (Panc1, Spheroid) (AID 1259359); details: Panc1 spheroid cancer stem cell viability;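 further: potency means the concentration at half of the fitted maximal effect; compound exposure lasted 48 h before reading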
# In short: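 Monolayer and spheroid cultures are compared. Spheroids form over 14 days in stem cell medium on hydrogel-coated low-attachment plates, then are exposed to compound for 48 h before CellTiter-Glo luminescence.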
smiles,measurement,setting,value
OC[C@H]1O[C@H](O[C@]2(CCl)O[C@H](CCl)[C@@H](O)[C@@H]2O)[C@H](O)[C@@H](O)[C@H]1Cl,outcome,[1],inactive
same,outcome,[2],inactive
same,outcome,[3],inactive
same,Potency,[4],inactive
same,Potency,[5],inactive
COC(=O)CCc1ccc(OCC(O)CNC(C)C)cc1 (stereo unspecified),outcome,[1],inactive
same,outcome,[2],inactive
same,Potency,[4],inactive
CNCC[C@@H](Oc1ccccc1C)c1ccccc1,outcome,[1],inactive
same,outcome,[2],inactive
same,Potency,[4],inactive
same,Potency,[5],inactive
COc1cc2c(cc1O)CC[C@@H]1[C@@H]2CC[C@]2(C)[C@@H](O)CC[C@@H]12,"activity, percent of control",[6],93.6% and 83.5%
same,"remaining proliferation (% of control), lower = more inhibition",[7],93.9% and 38.4%
same,"parasite growth, % of DMSO control",[8],83.5%
same,"parasite growth remaining, % of DMSO control (lower = more inhibition)",[9],96.4%
same,"parasite growth, % of control (lower = inhibition)",[10],130%
same,"growth, % of control",[11],83.5%
same,outcome,[1],inactive
same,outcome,[2],inactive
same,Potency,[12],2350 nM (active)
same,Potency,[13],5900 nM (active)
same,IC50 (viability decrease),[14],935 nM (active)
same,Potency,[15],1050 nM (active)
same,outcome,[16],inactive
same,Potency,[5],inactive
CNC(=O)CN(CCN(CCN(CC(=O)[O-])CC(=O)NC)CC(=O)[O-])CC(=O)[O-].O.[Gd+3],outcome,[1],inactive
same,outcome,[2],inactive
same,Potency,[4],inactive
same,Potency,[5],inactive
COc1ccc(OC)c(C(O)CNC(=O)CN)c1 (stereo unspecified),outcome,[1],inactive
same,outcome,[2],inactive
same,Potency,[5],inactive
COc1c(C)c2c(c(O)c1C/C=C(\C)CCC(=O)O)C(=O)OC2,outcome,[1],inactive
same,outcome,[2],inactive
same,Potency,[17],inactive
same,Potency,[5],inactive
OC(CCN1CCCCC1)(c1ccccc1)c1ccccc1,outcome,[1],inactive
same,outcome,[2],inactive
same,Potency,[5],inactive
COc1cc(OC)cc(OC)c1,outcome,[1],inactive
same,outcome,[2],inactive
same,Potency,[4],inactive
C[C@@H]1C[C@H]2[C@@H]3C[C@H](F)C4=CC(=O)C(Cl)=C[C@]4(C)[C@@]3(F)[C@@H](O)C[C@]2(C)[C@@]1(O)C(=O)CO,outcome,[1],inactive
same,outcome,[2],inactive
same,Potency,[4],inactive
same,Potency,[5],inactive
C[C@@H]1C[C@H]2[C@@H]3CCC4=CC(=O)C=C[C@]4(C)[C@@]3(F)[C@@H](O)C[C@]2(C)[C@H]1C(=O)CO,outcome,[1],inactive
same,outcome,[2],inactive
same,Potency,[17],inactive
same,Potency,[5],inactive
CC(=O)OCC(=O)[C@@]1(O)CC[C@H]2[C@@H]3CCC4=CC(=O)C=C[C@]4(C)[C@H]3[C@@H](O)C[C@@]21C,outcome,[1],inactive
same,outcome,[2],inactive
same,Potency,[5],inactive
Cc1ccc(Nc2c(F)cccc2Cl)c(CC(=O)O)c1,outcome,[1],inactive
same,outcome,[2],inactive
same,Potency,[4],inactive
same,Potency,[5],inactive
Nc1ccn([C@@H]2O[C@H](CO)[C@@H](O)C2(F)F)c(=O)n1,"activity, percent of control",[6],1.07% [at 57.5 µM]
same,"remaining proliferation (% of control), lower = more inhibition",[7],0.276% [at 57.5 µM]
same,outcome,[1],inactive
same,outcome,[2],inactive
same,Potency,[18],481 nM (active)
same,Potency,[12],54 nM (active)
same,Potency,[19],17.1 nM (active)
same,Potency,[5],3160 nM (active)
